Assay results from PubChem BioAssay (NCI).
The panel holds about 83,000 compounds, 20% with a hit somewhere; the sample as a whole holds those more often.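 Method: cells in 96-well plates; compound added at one concentration; 48 h incubation; percent growth measured; values under 10 scored active.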 Unmarked numbers belong to inactive results. Activity calls are given as the source filed them.

Experiments:
Experiment in all cases: NCI-60 one-dose screen, 48 h (100 = growth as untreated, 0 = no growth, -100 = all killed)
Details in all cases: 10 µM
K-562 leukemia = tested on: K-562 leukemia
MDA-MB-231 breast = tested on: MDA-MB-231 breast
RXF 393 renal = tested on: RXF 393 renal
SF-268 CNS = tested on: SF-268 CNS
SF-295 CNS = tested on: SF-295 CNS
SF-539 CNS = tested on: SF-539 CNS
UACC-257 melanoma = tested on: UACC-257 melanoma
M14 melanoma = tested on: M14 melanoma
HT29 colon = tested on: HT29 colon
SNB-75 CNS = tested on: SNB-75 CNS
SNB-19 CNS = tested on: SNB-19 CNS
U251 CNS = tested on: U251 CNS
PC-3 prostate = tested on: PC-3 prostate
SK-MEL-5 melanoma = tested on: SK-MEL-5 melanoma
UACC-62 melanoma = tested on: UACC-62 melanoma
LOX IMVI melanoma = tested on: LOX IMVI melanoma
SK-MEL-28 melanoma = tested on: SK-MEL-28 melanoma
SK-MEL-2 melanoma = tested on: SK-MEL-2 melanoma
HCT-15 colon = tested on: HCT-15 colon
MALME-3M melanoma = tested on: MALME-3M melanoma

Compound | growth (K-562 leukemia) | growth (MDA-MB-231 breast) | growth (RXF 393 renal) | growth (SF-268 CNS) | growth (SF-295 CNS) | growth (SF-539 CNS) | growth (UACC-257 melanoma) | growth (M14 melanoma) | growth (HT29 colon) | growth (SNB-75 CNS) | growth (SNB-19 CNS) | growth (U251 CNS) | growth (PC-3 prostate) | growth (SK-MEL-5 melanoma) | growth (UACC-62 melanoma) | growth (LOX IMVI melanoma) | growth (SK-MEL-28 melanoma) | growth (SK-MEL-2 melanoma) | growth (HCT-15 colon) | growth (MALME-3M melanoma) [%]
CC(C)(C)NC/C(=C\c1ccccc1)C(=O)c1ccccc1 | 6.24% (active) | -23% (active) | -66.4% (active) | 7.36% (active) | 85.9% | -46.2% (active) | -8.37% (active) | -30.6% (active) | -46.1% (active) | 26.9% | 66.1% | -18.1% (active) | 0.348% (active) | -66.9% (active) | -79.3% (active) | -77% (active) | -29.2% (active) | -64.3% (active) | – | –
O=C(Nc1ccncc1)C(=O)c1cn(S(=O)(=O)c2cccc3ccccc23)c2ccccc12 | 18.9% | 74.6% | 89.7% | 107% | 52% | 92.7% | 89% | 82.7% | – | 76.5% | 80.5% | 80.7% | 68.5% | 68% | 63.7% | 61.5% | 95.3% | – | 65.7% | –
COc1cc([C@@H]2c3cc4c(cc3C(Br)[C@H]3COC(=O)[C@H]23)OCO4)cc(OC)c1OC (some centres not stated) | – | -5.49% (active) | – | -29.9% (active) | -15.4% (active) | -44.5% (active) | 16.2% | -8.65% (active) | – | 9.76% (active) | -32.3% (active) | 1.29% (active) | 0.631% (active) | -64.9% (active) | 14.1% | 23.8% | – | 7.95% (active) | -3.53% (active) | 31.5
CC1CC(=O)OC(C)C1 (configuration not stated) | – | 113% | 104% | 111% | 94.6% | 98.5% | 111% | 100% | 112% | 78.9% | 116% | – | 101% | 100% | – | 102% | 102% | 90.1% | 104% | 98.7
CN(C)CCS(=O)(=O)CCN(C)C | – | 88.5% | 99.2% | 107% | 110% | 100% | 110% | 96.7% | – | 110% | 103% | 104% | 102% | 98.7% | 97.8% | 105% | 108% | 106% | 103% | 117
CCN(CC)CCOc1nc2cc(OC)c(OC)cc2c2c1-c1ccc(OC)cc1C2=O | 69.6% | 92.4% | 86.2% | 44.3% | 29.6% | 81.9% | 101% | 85.9% | 40.4% | 56.5% | 73.4% | – | 81.8% | 91% | 78.9% | 30.4% | 112% | 74.2% | 81.4% | –
Cc1ccc(NC(=O)CSc2nc3ccccc3c(=O)n2CCc2ccccc2)c(C(=O)O)c1 | – | 90.6% | – | 104% | 91.8% | 104% | 98.1% | 97.8% | 111% | 84.3% | 105% | 101% | 97.8% | 105% | 99.9% | 99.6% | 108% | 89.8% | 107% | –
Nc1ncn([C@@H]2O[C@H](CO)[C@@H](O)[C@H]2O)c(=O)n1 | – | -3.92% (active) | – | 33.8% | 28.4% | 3.27% (active) | 48% | 19.7% | 19.9% | 20.3% | 46.6% | 19.6% | 31% | 48.3% | 12.5% | -9.93% (active) | 34.8% | -21.5% (active) | 22.9% | –
O=C(CNC(=O)OCc1ccccc1)NCC(=O)Oc1ccc([N+](=O)[O-])cc1 | 117% | 106% | 117% | 108% | 103% | 104% | – | 89.5% | 98.7% | 109% | – | 11.8% | 89.8% | 98.1% | 107% | 87.6% | 104% | – | 105% | –
COc1ccc2c(c1)sc1nc(-c3ccccc3)c(-c3cccnc3)n12 | 82% | 107% | 103% | 111% | 97% | 102% | 100% | 97.7% | – | 95.5% | 103% | 96.2% | 88.9% | 77.7% | 82.7% | 91.4% | 110% | 120% | 84.6% | –
O=C(O)CN1C(=O)c2cccc3cccc(c23)C1=O | – | 85.1% | – | 122% | 99.7% | 98.7% | 98.2% | 99.6% | 100% | 89.4% | 99.2% | 97.4% | 104% | 106% | 100% | 98.6% | 109% | 111% | 108% | 102
CCn1cc(C(=O)O)c(=O)c2cnc(N3CCCC3)nc21 | – | 106% | – | 116% | 94.7% | 100% | 97.2% | 96.9% | 111% | 88.1% | 105% | 103% | 102% | 102% | 108% | 99.3% | 113% | 97.7% | 111% | 92.8
C[N+](C)(C)c1ncnc2nc[nH]c12 | 73.3% | 111% | – | 102% | 87.8% | 97.6% | 91.5% | 93.8% | – | 70% | – | 93.9% | 115% | 85.4% | 90.4% | 90.4% | 108% | 75.8% | 94.2% | –
CCCCCCCCCCCCCCCCCC(=O)OCCCCCCC | – | 98.7% | 96.4% | 94.9% | 99.9% | 112% | 109% | 108% | 102% | 98.3% | 116% | 100% | 92.9% | 110% | 110% | 96.5% | 122% | 127% | 95.5% | 115
COc1ccc(-c2nc3sc(-c4ccccc4)c(-c4ccccc4)n3c2/C=C/C(=O)c2ccccn2)cc1 | 66% | 75.9% | 84% | 88% | 99.5% | 83.7% | 87.2% | 89% | 34.7% | 29.1% | 97.1% | 85.4% | 3.71% (active) | 70.9% | 104% | 90.5% | 104% | 67.3% | – | –
O=C(NN1C(=O)CSC1c1ccc(Cl)cc1)c1cccnc1 (configuration not stated) | – | 156% | – | 97% | 78.3% | 105% | 112% | 84.1% | 109% | 110% | 113% | 99.5% | 93.6% | 102% | 125% | 102% | – | 109% | 119% | 88.8
COc1ccc(C2CC(c3ccc(N(C)C)cc3)=NN2c2ccc(S(N)(=O)=O)cc2)cc1 (configuration not stated) | – | 67.7% | 63.2% | 59.6% | 35.2% | 114% | 73.7% | 69.2% | 29.6% | 69.6% | 66.6% | 26.6% | 18.9% | 69.4% | 62.3% | 54.9% | 86.3% | 79.7% | 43% | 83
